# Screens: PubChem, The Scripps Research Institute Molecular Screening Center
# ssDAF12 agonist – S. stercoralis DAF-12 activation, primary screen. 370,000 tested, 1% active. activation, % at 6.8 µM. AID 652126. HEK293 ssDAF-12/GRIP1 lit1-tk-luc reporter, luminescence; % of 3 µM dafachronic acid response;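 active means activation above the mean over all tested compounds plus 3 SD, cut at about 0.9% in these data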;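 further: 0% = DMSO-only wells and 100% = 3 µM delta7-dafachronic acid wells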
# hcDAF12 agonist – activates DAF-12 receptor from parasite H. contortus; HEK293 hcDAF-12 lit1-tk-luc reporter, luminescence; 0% DMSO, 100% Δ7-dafachronic acid; activation, % at 6.8 µM; 370,000 tested, 1.4% active; AID 652067;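 active means activation above the mean of all tested compounds plus 3 SD, cut at about 5.5% in these data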;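 further: 100% = response to 3 µM Δ7-dafachronic acid high control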
# DAX1 inh-1 – NR0B1 (DAX1) inhibition | P51843 | 340,000 tested, 0.99% active | inhibition, % at 6.75 µM | HEK293 Gal4-DAX1 luciferase reporter, luminescence;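 active means inhibition above the mean over all tested compounds plus 3 SD, cut at about 4.2% in these data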;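 further: 0% = DAX1-transfected cells with DMSO and 100% = empty-vector control cells with DMSO; inhibition shows as a rise in luminescence from relieved DAX1 repression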
# Target sequence (P51843 207-470 limits assumed): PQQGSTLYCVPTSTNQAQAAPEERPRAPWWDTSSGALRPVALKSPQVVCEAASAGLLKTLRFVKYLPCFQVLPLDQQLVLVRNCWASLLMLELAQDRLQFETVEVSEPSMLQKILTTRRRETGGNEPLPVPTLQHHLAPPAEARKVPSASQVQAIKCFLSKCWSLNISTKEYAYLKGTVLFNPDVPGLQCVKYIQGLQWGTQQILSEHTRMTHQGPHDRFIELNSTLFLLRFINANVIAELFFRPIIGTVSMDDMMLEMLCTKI
# hgDAF12 agonist – hgDAF-12 agonism, primary luciferase screen; HEK293 GAL4-hgDAF12 UAS-luciferase reporter, agonist luminescence; normalized to butyrate control; activation, % at 6.8 µM; 370,000 tested, 1.8% active;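 active means activation above a cutoff set at the mean of all screened compounds plus 3 SD, cut at about 10% in these data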;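 further: 0% = DMSO wells and 100% = sodium butyrate wells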
# AHR activator – activators of human aryl hydrocarbon receptor; P35869; AHR-responsive luciferase reporter cells, luminescence; activation, % at 5 µM; 320,000 tested, 2.5% active; AID 2796; in the data active means activation above about 47%;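 further: 0% = vehicle wells and 100% = reference agonist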
# DAX1 inh-2 – DAX1 (NR0B1) inhibition, primary screen; inhibition, % at 6.8 µM; HEK293T StAR-luciferase reporter, SF-1/DAX-1 repression relief; 370,000 tested, 1.1% active;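 active means inhibition above the mean over all tested compounds plus 3 SD, cut at about 3.6% in these data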;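 further: 0% = DAX-1 cells with DMSO and 100% = cells lacking DAX-1 with DMSO; higher inhibition means more luminescence from relief of DAX-1 repression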
# DAX1 inh confirm – NR0B1 (human) inhibition, confirmation | HEK293T StAR-promoter luciferase reporter, SF-1/DAX-1 repression | shares compounds with DAX1 inh-2 | inhibition, % at 6.8 µM | 2,400 tested, 87% active | AID 652134;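 active means inhibition above the average of every tested compound plus 3 SD, cut at about 3.8% in these data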;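 further: 0% = DAX-1 cells with DMSO and 100% = no DAX-1 control cells with DMSO; active compounds raise luminescence by relieving repression of the StAR reporter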
# SF1 AF2mut Luc – nonselective inhibitor or artifact in SF-1 mutant DAX1 counter-screen. shares compounds with DAX1 inh-2. HEK293 StAR-luciferase, SF-1 AF2 mutant, luminescence. inhibition, % at 6.8 µM. 2,400 tested, 78% active. AID 652136;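 active means inhibition above the mean of all tested compounds plus 3 SD, cut at about 3% in these data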;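 further: 0% = DAX-1 transfected cells with DMSO and 100% = cells without DAX-1 with DMSO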
# Starred values were filed as active, the others as inactive; nt = no result given. A selection: hits, their analogues and other compounds. The true share with any hit is near 5.7%.
SMILES,ssDAF12 agonist,hcDAF12 agonist,DAX1 inh-1,hgDAF12 agonist,AHR activator,DAX1 inh-2,DAX1 inh confirm,SF1 AF2mut Luc
Cc1ccnc(NC(=O)c2ccc(S(=O)(=O)N3CCCCCC3)cc2)c1,0,3,1,7,1,9.2*,10*,5.1*
CC(C)C[C@@H]1Cc2[nH]c(=S)[nH]c(=O)c2[C@H](C)O1,-1,-1,nt,1,nt,5.8*,3,1
Cc1c(C(=S)Nc2ccccc2)cnn1-c1ccccc1,0,-1,1,3,-4,1,nt,nt
O=c1cc(-c2cccc(F)c2)oc2ccccc12,-1,1,1,5,nt,1,nt,nt
COCCCNc1nc2ccccc2nc1NS(=O)(=O)c1ccc(C)cc1C,-1,1,0,-2,4,0,nt,nt
COc1ccc(CC(NC(C)=O)C(=O)NC2CCN(c3nnnn3-c3ccccc3)CC2)cc1OC (stereo unspecified),nt,nt,nt,nt,-2,nt,nt,nt
Cc1ccnc(NC(=O)CCNC(=O)c2ccc(Cl)cc2)c1,-1,3,1,11*,nt,5.1*,14*,7.0*
Cn1c2cc(C#N)sc2c2cnn(Cc3ccc(F)cc3)c(=O)c21,-1,-2,0,-3,0,0,nt,nt
CCOC(=O)C1(C)CCN1C(=O)c1ccc(C(=O)OC)cc1 (stereo unspecified),-1,0,nt,2,nt,1,nt,nt
Cc1cccc(C)c1NS(=O)(=O)c1cc2c3c(c1)CC(=O)N3CCC2,-1,0,0,-2,4,0,nt,nt
Cc1cnc(NC(=O)Nc2ccc(Cl)cc2)s1,0,5.8*,4,8,12,6.0*,14*,6.8*
CCOc1ccc(NC(=O)NC2CCCCCCC2)cc1,0,5,3,12*,nt,9.8*,9.0*,4.0*
CCc1ccc(C2=NN(C(=O)OC)C(O)(C(F)(F)F)C2)cc1 (stereo unspecified),1.0*,6.0*,-2,9,0,6.6*,12*,5.4*
CCN(CC)C(=O)Cn1cc(S(=O)(=O)CC(=O)Nc2cc(OC)ccc2OC)c2ccccc21,-1,-1,0,-1,3,-1,nt,nt
Cc1cc(NC(=O)c2nn(C)c(C)c2Br)no1,0,3,0,2,63*,4.6*,4.6*,5.2*
O=C(Nc1ccc2c(c1)OCO2)c1cc(C2CCCCN2C(=O)CCc2ccccc2)on1 (stereo unspecified),-1,-1,nt,0,nt,-1,nt,nt
CC(Sc1nnc(C(F)(F)F)n1C)C(=O)Nc1ccc(S(N)(=O)=O)cc1 (stereo unspecified),-2,-1,3,4,0,0,nt,nt
COc1ccc(C(=O)NCCC2=CCCCC2)cc1,1.2*,5.6*,-3,10,-5,5.5*,10*,2
COC(=O)c1ccccc1N(C)S(=O)(=O)c1cc2c3c(c1)CCC(=O)N3CCC2,0,-1,-1,-1,0,0,nt,nt
O=C(CNC(=O)c1ccc2c(c1)OCO2)Nc1ncccc1O,0,2,1,7,4,5.3*,6.1*,3.7*
Cc1nc2ccc(NC(=O)Cc3ccccc3F)cc2s1,0,4,2,9,2,5.3*,11*,6.9*
COc1ccc(/C(C)=N/Nc2nccnc2Cl)cc1,1,2,-1,8,0,5.6*,4.2*,3
O=C(c1ccc(COc2ccc3c(c2)CCC3)o1)N1CCN(c2ccccc2)CC1,-1,2,0,2,18,0,nt,nt
COc1ccc(C)c2sc(N(CCCN(C)C)C(=O)c3ccc(S(=O)(=O)N4CCc5ccccc5C4)cc3)nc12,-1,1,1,4,15,5.2*,-1,-2
CC(C)(C)NC(=O)C1CC(=O)N(CCc2ccc(F)cc2)C1 (stereo unspecified),-1,1,0,-2,0,0,nt,nt
SMILES,ssDAF12 agonist,hcDAF12 agonist,DAX1 inh-1,hgDAF12 agonist,AHR activator,DAX1 inh-2,DAX1 inh confirm,SF1 AF2mut Luc
CNC(=S)N(CCc1c(C)[nH]c2ccccc12)Cc1cccnc1,-1,-1,2,1,4,0,nt,nt
O=C(CCn1c(=O)oc2ccccc21)Nc1cccc(Br)c1,-1,1,-1,-1,4,-1,nt,nt
Cc1cccc(NC(=O)CN2CCN(C(=O)CN3C(=O)NC4(CCCCC4C)C3=O)CC2)c1C (stereo unspecified),-2,-1,1,-1,nt,0,nt,nt
CC(=O)N1CCCc2cc(S(=O)(=O)N3CCCC3)ccc21,-1,1,0,-1,2,0,nt,nt
COc1ccc(CN(CC2CCC(C(=O)O)CC2)C(=S)Nc2cc(Cl)ccc2OC)cc1 (stereo unspecified),-2,2,1,1,0,0,nt,nt
COC(=O)c1ccccc1NC(=O)N1CCc2ccc(NC(=O)c3ccccn3)cc2C1,0,1,1,7,41,5.1*,-4,-3
O=C(N=Nc1c(O)[nH]c2ccccc12)c1cccc(S(=O)(=O)N2CCCCC2)c1,-1,2,-1,0,19,1,nt,nt
c1cc(Nc2ncnc3sc4c(c23)CCC4)ccn1,-1,0,0,-1,0,1,nt,nt
COc1ccc(Nc2nc(-c3cccs3)cs2)cc1,3.8*,16*,nt,18*,49*,7.1*,19*,11*
Cc1nn(-c2ccccc2)nc1C(=O)Nc1ccccc1C(=O)NCC1CC1,-1,-2,nt,-2,nt,0,nt,nt
COc1ccc(-c2cnc3c(NC=O)cc(-c4ccccc4OC)cn23)cc1OC,-2,-3,nt,0,nt,11*,30*,-8
CC(C)(C)C1=CC(=Nc2ccccc2N)C=C(C(C)(C)C)C1=O,2.9*,5,0,13*,0,4.6*,-1,0
O=C(CSc1nnc(-c2ccc(Br)cc2)o1)Nc1cccc(C(=O)O)c1,0,2,-2,10,-8,5.0*,6.1*,5.4*
CCC(C)(C)C1CCC(=NNC(=O)c2ccoc2C)CC1 (stereo unspecified),0,3,1,18*,8,4.7*,2,3.1*
Cc1cc(NC(=O)CSc2nnc(-c3cccc(F)c3)n2N)no1,-1,-1,0,-2,6,5.2*,2,2
COc1ccc(C(=O)Nc2cccc(/C(C)=N\NC(=O)c3ccoc3C)c2)cc1OC,0,3,2,13*,nt,12*,-1,-2
